Results published in the supplement of paper PMC3334620.
The full ranking holds about 33,000 sequences; the median of “E-score (-0.5 to 0.5)” is about -8e-05, and the highest 2% start at about 0.23. This excerpt belongs to a sample that is enriched for the highest values.

What follows are sequences tested against T1, Nrg2 (UniProt P38082) (assay: PBM E-score (8-mer binding enrichment) (E-score (-0.5 to 0.5)); higher = stronger / more preferred TF binding). Details: protein concentration: 100 nM; construct: GST-full length.
T1 sequence: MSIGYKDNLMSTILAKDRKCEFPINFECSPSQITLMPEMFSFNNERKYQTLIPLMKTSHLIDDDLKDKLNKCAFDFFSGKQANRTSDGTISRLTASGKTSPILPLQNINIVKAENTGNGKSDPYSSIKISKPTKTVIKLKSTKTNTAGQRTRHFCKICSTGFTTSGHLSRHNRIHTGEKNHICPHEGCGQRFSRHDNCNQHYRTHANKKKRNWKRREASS
Procedure, shortened: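 Yeast transcription factors, full-length or as DNA-binding domains, were expressed with a GST tag using PURExpress in vitro transcription/translation. At about 100-200 nM they were applied to universal all-10-mer Agilent arrays, double-stranded by primer extension on fresh or once-stripped slides. Fluorescent anti-GST detected bound protein, and masliner normalised the scans. E-scores for ungapped eight-base words, pooled with reverse complements, came from the Universal PBM Analysis Suite.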

| Sequence | PBM E-score |
| --- | --- |
| CACGGATG | -0.149 |
| ACCCGCGC | 0.229 |
| CTATAAAC | -0.086 |
| ATTAGTGC | 0.23 |
| CCCTGAGA | 0.235 |
| AAGGGATC | 0.135 |
| AGTTTGCA | -0.0668 |
| ACCCTGCA | 0.376 |
| CATAGCTC | -0.112 |
| ACGAATAG | 0.0297 |
| CGGTCCAA | -0.224 |
| CATGGTCG | -0.0584 |
| CAATGGAA | 0.131 |
| CGACAATA | 0.235 |
| ATTATACC | 0.18 |
| GACAACTA | 0.158 |
| CTATCTAC | 0.00786 |
| CACAGACA | 0.118 |
| AGAATGGC | 0.0093 |
| CAGGTCAC | -0.271 |
| AGACTGAC | -0.1 |
| ATTTAATA | 0.247 |
| AGGGCCCC | 0.0359 |
| CGAACAAG | 0.165 |
| CTGGACCA | -0.0552 |

| Sequence | PBM E-score |
| --- | --- |
| CGAGGGTA | 0.0487 |
| AGGGACCT | 0.382 |
| ACAAGAGA | 0.24 |
| CGCATTCA | 0.0356 |
| ATAAAAGG | -0.128 |
| AAATTATA | 0.175 |
| GACAGTAA | 0.0902 |
| CCTGCTGA | 0.171 |
| GTGAGCAA | -0.0485 |
| GACTCTCA | -0.0326 |
| ATGATCTA | 0.236 |
| CCGCCTGA | -0.0981 |
| ATTACCAA | 0.0553 |
| CGCAATAC | 0.231 |
| ACTACTAT | 0.27 |
| CACAGGGC | 0.179 |
| CCCTGTGC | 0.263 |
| CAGATCAG | 0.194 |
| ACTAGCAT | -0.0422 |
| TAAGAGGA | -0.0476 |
| TCCCTGAA | 0.25 |
| AATTAAAA | 0.126 |
| CCGCGCGC | 0.236 |
| AGAAACAA | 0.258 |
| ATTTATTA | 0.273 |

| Sequence | PBM E-score |
| --- | --- |
| AGGGCCCT | 0.432 |
| AGTAGATC | -0.0113 |
| ATCGCGCC | 0.201 |
| ACTATTAA | 0.175 |
| GTCACGTA | -0.249 |
| AAATCGAA | 0.111 |
| GATAGAGA | -0.0171 |
| CTTAGTAA | 0.0233 |
| AGCTATGG | -0.0356 |
| ATTATTAA | 0.238 |
| AATACAAA | 0.269 |
| GCAACGAA | 0.187 |
| AGCCTGAT | -0.168 |
| AATACCTA | 0.144 |
| AAATACAA | 0.0802 |
| CGATATAG | 0.14 |
| ATCGAGCC | -0.103 |
| GACCCATA | 0.118 |
| CCAGGGAA | 0.0205 |
| TAGATACA | 0.0563 |
| AGGGTCAA | 0.236 |
| AGCCAGCG | -0.0673 |
| ACGGTCCA | -0.162 |
| AATACTAC | 0.0385 |
| TAGCATGA | 0.149 |

| Sequence | PBM E-score |
| --- | --- |
| CTCGCTTA | 0.132 |
| TGAACAAA | 0.244 |
| CAATTCGA | -0.135 |
| ATTTCGAG | 0.14 |
| CCTGGGTA | -0.159 |
| CGAGGGCC | -0.0174 |
| AACCTCTA | -0.1 |
| CTCTGCTC | -0.0804 |
| CAGCCAGG | 0.0441 |
| CTCTCTCA | -0.0307 |
| ATTTAGTA | 0.274 |
| CCGCGGTA | 0.119 |
| GCGTGAGC | 0.142 |
| ACGATACA | -0.0148 |
| TCAGATGA | 0.148 |
| CCGGGAAC | -0.00517 |
| CGAGCTCC | 0.12 |
| ATCAATTG | 0.15 |
| AAATTGCT | -0.0593 |
| AGAGATTC | 0.0502 |
| AAACCCTA | 0.184 |
| GGTGAATA | 0.104 |
| ATGAGCTA | 0.069 |
| CCGGAACA | -0.0209 |
| GCGCGGTA | 0.271 |

| Sequence | PBM E-score |
| --- | --- |
| CGAGCTTA | -0.0737 |
| CAAGGTCG | 0.00137 |
| CCCCAGAA | -0.0495 |
| CTTGTTAA | 0.0818 |
| ATCTGCGC | 0.0656 |
| AGCGCGCT | 0.187 |
| AGTGACTA | -0.133 |
| AGGCATCC | -0.161 |
| AAGGACTC | -0.0561 |
| GTCGTTTA | -0.00227 |
| CGGGTAAG | -0.13 |
| CCTCGAGG | 0.242 |
| CTACCACC | -0.166 |
| GAGACCAA | 0.241 |
| CCCCACCC | 0.162 |
| AACAAAGT | 0.26 |
| GTATGATA | 0.281 |
| CAATACAC | 0.0544 |
| GCGGCCCA | -0.0651 |
| CGATTCGA | 0.27 |
| TACCCCTA | 0.173 |
| CCGGAGCC | -0.189 |
| AAATGCGG | 0.0989 |
| AGCGGGTC | -0.21 |
| TATATATA | 0.269 |

| Sequence | PBM E-score |
| --- | --- |
| AATGAGGG | -0.00097 |
| AGGACCTA | 0.114 |
| CCCTGACC | 0.3 |
| CATGGTTC | 0.0101 |
| GCAACAGA | 0.0125 |
| CAACCTAA | 0.059 |
| CCCAGTGC | 0.037 |
| CCGACGAC | 0.00776 |
| AATTCAAG | 0.0675 |
| CCCCTGTA | 0.144 |
| ACTCTAAA | 0.101 |
| CCGAAACA | 0.102 |
| GGTAACGA | -0.00769 |
| CAAAGCAC | -0.0605 |
| CTGGCGCC | 0.281 |
| GGCGGGGA | 0.249 |
| AGGGTCAG | -0.102 |
| AACAGGGG | 0.105 |
| CTGCTTGA | -0.0823 |
| ACAATACA | 0.148 |
| CGCGCGAA | 0.157 |
| GCAAACGA | 0.0657 |
| CCGCGCCC | -0.0342 |
| AAGGCCCA | -0.13 |
| ATTCGTCC | 0.27 |

| Sequence | PBM E-score |
| --- | --- |
| AGAACGAA | 0.179 |
| CCCTGCCC | -0.1 |
| CAATGCGC | 0.145 |
| ATATTAAG | 0.0738 |
| GGGCCCAA | 0.244 |
| ATTTCCAA | -0.0757 |
| ATTCCACC | 0.0335 |
| AGGTCCAA | -0.0549 |
| AGTCTCGG | -0.0965 |
| ATTACAGC | -0.18 |
| ACTGTATC | -0.0153 |
| AATACAAT | 0.106 |
| AATATCGG | 0.137 |
| AACATAAT | 0.248 |
| ACGGGCGC | 0.0207 |
| ATCGCGAG | 0.175 |
| AAATTGGG | 0.0734 |
| CCCTGCAA | 0.162 |
| GACATACA | 0.246 |
| GAACACTA | 0.0307 |
| TAGAGCTA | -0.161 |
| AATTGCTC | -0.145 |
